Drawing on ChEMBL document CHEMBL3433997, “St. Jude Leishmania screening dataset” (2016), this text covers inhibition for 40 molecules.

The assay deals with Solute carrier family 2, facilitated glucose transporter member 1 (Homo sapiens) (UniProt P11166). In words: ST_JUDE_LEISH: Cytotoxicity at 2uM final concentration against transgenic Leishmania Mexicana promastigotes LmGLUT1 that are glucose transport deficient and complemented with the human glucose transporter GLUT1. Activity is measured by DNA content using SYBR green in vitro. Format: functional.
Chain of Solute carrier family 2, facilitated glucose transporter member 1 (Homo sapiens) (P11166 whole entry): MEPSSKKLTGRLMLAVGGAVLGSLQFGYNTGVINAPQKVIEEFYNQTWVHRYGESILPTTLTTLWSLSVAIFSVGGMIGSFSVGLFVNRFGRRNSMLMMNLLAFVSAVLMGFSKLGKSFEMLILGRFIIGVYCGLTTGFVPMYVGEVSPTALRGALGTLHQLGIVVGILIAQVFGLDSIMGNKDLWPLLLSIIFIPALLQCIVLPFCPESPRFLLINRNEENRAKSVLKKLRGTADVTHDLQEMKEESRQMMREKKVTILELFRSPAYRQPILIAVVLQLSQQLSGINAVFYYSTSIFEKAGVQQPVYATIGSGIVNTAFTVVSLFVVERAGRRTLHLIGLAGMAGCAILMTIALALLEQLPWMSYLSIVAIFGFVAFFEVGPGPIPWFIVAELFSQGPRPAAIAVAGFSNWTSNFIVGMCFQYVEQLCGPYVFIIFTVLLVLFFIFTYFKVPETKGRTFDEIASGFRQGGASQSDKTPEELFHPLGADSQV
By inhibition is commonly meant the change of the read-out against control, counted positive when it falls. In the case of `O=C(/C=C/c1ccc(Cl)c(Cl)c1)N1CCC(NCc2c[nH]c3ccccc23)CC1`, the inhibition was found to be 1.33%.
With `CCOc1ccc(-c2nonc2NC(=O)c2ccc(F)cc2)cc1OCC` the figure was -2.77%; with `Cc1cc(C)cc(OCC(O)CN(Cc2cc(Cl)cc(Cl)c2)C(=O)Nc2ccccc2Cl)c1` (stereo not given), 2.01%; with `Cc1ccc(CNC(=O)c2cc3c(=O)n4ccccc4nc3n(CCCN3CCOCC3)c2=N)cc1`, 8.03%.
The figure for `Cc1nc(-c2nc(N3CCOCC3)ncc2-c2ccsc2)sc1C` is -1.47%.
With `CCN(CCNC(=O)Cn1c(C)cc2cc([N+](=O)[O-])ccc21)c1cccc(C)c1` the figure was 6.46%; with `O=C(Nc1ccc(F)cc1F)NC1CCN(c2ccnc3cc(Cl)ccc23)C1` (stereo not given), 6.88%.
On to `COc1cc2nc(NCc3ccc(S(N)(=O)=O)cc3)nc(Nc3ccc(Oc4ccccc4)cc3)c2cc1OC`, for which the inhibition amounted to 4.15%.
The figure for `CCC[C@@H]([C@@H](CC1CCC(C)CC1)C(=O)N[C@@H](CCCCNC(=O)c1ccccn1)C(=O)Nc1nccs1)N(O)C=O` (stereo not given in full) is 2.27%; for `Cn1cc(C2CCN(CCCCNC(=O)c3sc(-c4ccc(C(F)(F)F)cc4)nc3CO)CC2)c2ccccc21` it is -3.34%; for `O=C(NCCCCCN1CCC(c2c[nH]c3ccccc23)CC1)Nc1ccc(Cl)c(Cl)c1` it is -1%.
For `N#CCCN1CCN(Cc2cccc(-c3ccc(-c4nc5ccccc5[nH]4)s3)c2)CC1`, the inhibition was -1.29%.
With `N=C(N)Nc1ccc(OCCCCCOc2ccc(NC(=N)N)c(Cl)c2)cc1Cl` the figure was -0.79%.
Turning to `CC(NCCC1CCC(NC(=O)N[C@H](C)C(O)(c2ccccc2)c2ccccc2)CC1)c1cccc2ccccc12` (stereo not given in full), the inhibition was 16.8%.
On to `Cc1nc(N)nc(N)c1-c1cc(Cl)c(Cl)c(Cl)c1`, for which the inhibition came to 0.4%.
The figure for `Cc1ccccc1NC(=O)C1CSCN1C(=O)OCc1ccccc1` (stereo not given) is -1.39%; for `Cc1cc(C2CCN(CCCCNC(=O)c3ccc(-c4ccc(C#N)cc4)cc3)CC2)c(C)cc1O` it is 4.77%; for `COc1ccc2[nH]c(C)cc(=NN=Cc3ccccc3)c2c1` it is -2.87%.
With `COCCn1c(C)nc2ccccc2c1=O` the figure was 1.04%; with `CC(C)(C)c1ccc(CN2CCC(NC(=O)c3ccc(-c4ccccc4Cl)s3)CC2)cc1`, 10.1%.
As to `c1ccc(-c2cc3cccc(-c4nc5cnccc5[nH]4)c3o2)cc1`, the inhibition stood at 10.8%.
The figure for `CC(Cc1ccc(OCCN2CCN(c3ccccc3)CC2)cc1)NCC(O)c1cccc(Cl)c1F` (stereo not given) is 2.22%.
Regarding `COc1ccc(-c2ccc(CNC(=O)c3ccc(C#N)cc3)c(F)c2)cc1CN1CCCN(C)CC1`, the inhibition amounted to 0.92%.
Take `CCN(CC)CCN(Cc1ccc(-c2ccc(C(F)(F)F)cc2)cc1)C(=O)Cn1c(SCc2ccc(F)cc2)nc(=O)c2sccc21`: the inhibition is 5.28%.
The figure for `CN1CCN(c2ccc(Nc3c(C(N)=O)cnc4cc(-c5ccoc5)ccc34)cc2C(F)(F)F)CC1` is 2.31%; for `Cc1ccc(O)c(C(=O)c2cc(C(=O)Nc3ccccc3C)c(=O)n(-c3ccccc3C)c2)c1` it is 4.62%.
The figure for `Cc1ccc(-n2cc(CNCCc3nc(C)c[nH]3)c(-c3ccc(F)cc3)n2)cc1` is 4.34%.
The figure for `CC(=O)Nc1cccc(CNCc2ccc(-c3cnc(N4CCCC(c5ccccc5)C4)nc3)cc2)c1` (stereo not given) is 4.23%.
Turning to `CCC(C)NCCC(c1ccccc1)c1ccccc1O` (stereo not given), the inhibition was determined as 5.11%.
With `FC(F)(F)c1cc(Nc2ccc(Oc3ccccc3)cc2)c2cc(-c3ccncc3)ccc2n1` the figure was -0.25%; with `COc1cc(NC(=O)C(c2ccc(Cl)cc2)C(C)C)cc(OC)c1` (stereo not given), 2.88%; with `Cc1nc(C)c(-c2ccc(Oc3ccc([S+](C)[O-])cc3)cc2)c(O)c1Br` (stereo not given), 3.66%.
Turning to `CC(C)CNC(=O)c1ccnc(-c2ccc(CNCCCc3ccccc3)cc2)c1`, the inhibition amounted to 2.32%.
With `CNC(=O)C1Cc2c([nH]c3cc(Cl)ccc23)C2(CCN(CCc3ccccc3)CC2)N1` (stereo not given) the figure was 0.42%; with `Cc1cccc2nc(-c3cccc(-c4cccc(NC(=O)C5CC(=O)Nc6ccccc65)c4)c3)[nH]c12` (stereo not given), 4.88%; with `CS(=O)(=O)N1CC2(CCN(CCC(NC(=O)Nc3ccccc3)c3ccc(Cl)c(Cl)c3)CC2)c2ccccc21` (stereo not given), 3.59%.
The figure for `CC(C)C[C@H](NC(=O)c1ccc(OCCN2CCOCC2)cc1)C(=O)N[C@H](/C=N/NC(=O)OC(C)(C)C)CCc1ccccc1` is 9.41%; for `O=[N+]([O-])c1ccc2ncnc(Nc3ccc(F)c(Cl)c3)c2c1` it is 2.27%.
With `COc1cc2ncnc(Nc3ccc(OC(F)(F)c4ccccc4)cc3)c2cc1OC` the figure was 9.55%; with `O=C(Nc1cccc(C(F)(F)F)c1)c1cccc2nc(C(F)(F)F)[nH]c12`, 19.4%.
